About 2,000 (36%) of roughly 5,500 compounds were called active. Inconclusive results (about 18%) are left out. No stated cut-off is given here; in the data, active means normalized growth mostly below about 0.91 (no sharp cut-off); inconclusive means no clear call, values can overlap the other calls; inactive means mostly above about 0.92. The list shows a part of the results.
Test: chemical genetic growth profiling, strain panel (AID 1159580);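 further: tested at 20 µM; growth read once vehicle control cultures reached saturation at 30 °C; 1 = growth at the plate median or of vehicle wells; lower values mean less growth of the strain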
Conditions: growth OD

Measured: normalized growth

CC(=O)OCC(=O)[C@@]1(O)CCC2C3C[C@H](C)C4=CC(=O)C=CC4(C)C3[C@@H](O)CC21C (some centres not stated)
inactive: S. cerevisiae deletion strains, locus YJR075W, strain HOC1, hits give low values 1.01 | S. cerevisiae deletion strains, locus YKL009W, strain mrt4, hits give low values 1.01 | S. cerevisiae deletion strains, locus YKL068W, hits give low values 1.02 | S. cerevisiae deletion strains, locus YKL085W, strain MDH1 (second series), hits give low values 0.995 | S. cerevisiae deletion strains, locus YKL085W, strain MDH1, hits give low values 0.995 | S. cerevisiae deletion strains, locus YKL160W, strain elf1, hits give low values 1.03 | S. cerevisiae deletion strains, locus YKL190W, strain CNB1, hits give low values 1 | S. cerevisiae deletion strains, locus YKR001C, strain vps1, hits give low values 0.997 | S. cerevisiae deletion strains, locus YKR026C, strain gcn3, hits give low values 1.01 | S. cerevisiae deletion strains, locus YKR091W, strain srl3, hits give low values 1.01 | S. cerevisiae deletion strains, locus YLL001W, strain dnm1, hits give low values 0.999 | S. cerevisiae deletion strains, locus YLL026W, hits give low values 1.01 | S. cerevisiae deletion strains, locus YLL041C, strain sdh2, hits give low values 1.01 | S. cerevisiae deletion strains, locus YLR027C, strain aat2, hits give low values 1.01 | S. cerevisiae deletion strains, locus YLR039C, strain RIC1, hits give low values 1.02 | S. cerevisiae deletion strains, locus YLR058C, strain SHM2, hits give low values 1.01 | S. cerevisiae deletion strains, locus YLR102C, strain apc9, hits give low values 1.01 | S. cerevisiae deletion strains, locus YLR113W, strain HOG1, hits give low values 1.02 | S. cerevisiae deletion strains, locus YLR221C, strain rsa3, hits give low values 0.997 | S. cerevisiae deletion strains, locus YLR258W, strain gsy2, hits give low values 1.03 | S. cerevisiae deletion strains, locus YLR262C, strain YPT6 (second series), hits give low values 1.03 | S. cerevisiae deletion strains, locus YLR262C, strain YPT6, hits give low values 1.01 | S. cerevisiae deletion strains, locus YLR268W, strain sec22, hits give low values 0.987 | S. cerevisiae deletion strains, locus YLR320W, strain mms22, hits give low values 1.01 | S. cerevisiae deletion strains, locus YLR330W, strain CHS5, hits give low values 1.01 | S. cerevisiae deletion strains, locus YLR342W, strain FKS1 (second series), hits give low values 1.03 | S. cerevisiae deletion strains, locus YLR342W, strain FKS1, hits give low values 1.02 | S. cerevisiae deletion strains, locus YLR357W, strain rsc2, hits give low values 1.03 | S. cerevisiae deletion strains, locus YLR370C, strain arc18, hits give low values 1.01 | S. cerevisiae deletion strains, locus YLR371W, strain rom2, hits give low values 1 | S. cerevisiae deletion strains, locus YLR384C, strain iki3, hits give low values 0.999 | S. cerevisiae deletion strains, locus YLR418C, strain cdc73, hits give low values 0.974 | S. cerevisiae deletion strains, locus YML016C, strain PPZ1, hits give low values 1 | S. cerevisiae deletion strains, locus YML032C, strain rad52, hits give low values 1.02 | S. cerevisiae deletion strains, locus YML120C, strain ndi1, hits give low values 1.02 | S. cerevisiae deletion strains, locus YML124C, strain tub3, hits give low values 1 | S. cerevisiae deletion strains, locus YMR058W, strain fet3, hits give low values 1.02 | S. cerevisiae deletion strains, locus YMR078C, strain ctf18, hits give low values 1 | S. cerevisiae deletion strains, locus YMR125W, strain sto1, hits give low values 1.04 | S. cerevisiae deletion strains, locus YMR129W, hits give low values 1.01 | S. cerevisiae deletion strains, locus YMR205C, strain PFK2, hits give low values 1.02 | S. cerevisiae deletion strains, locus YMR223W, strain ubp8, hits give low values 1.01 | S. cerevisiae deletion strains, locus YMR231W, strain pep5, hits give low values 1.02 | S. cerevisiae deletion strains, locus YMR263W, strain SAP30, hits give low values 1 | S. cerevisiae deletion strains, locus YMR307W, strain GAS1, hits give low values 1.03 | S. cerevisiae deletion strains, locus YNL067W, strain RPL9B, hits give low values 0.996 | S. cerevisiae deletion strains, locus YNL071W, strain lat1, hits give low values 1.01 | S. cerevisiae deletion strains, locus YNL128W, strain TEP1, hits give low values 1.01 | S. cerevisiae deletion strains, locus YNL153C, strain GIM3, hits give low values 0.998 | S. cerevisiae deletion strains, locus YNL183C, strain NPR1, hits give low values 0.962 | S. cerevisiae deletion strains, locus YNL209W, strain ssb2, hits give low values 1 | S. cerevisiae deletion strains, locus YNL233W, strain BNI4, hits give low values 1.01 | S. cerevisiae deletion strains, locus YNL248C, strain rpa49, hits give low values 1.02 | S. cerevisiae deletion strains, locus YNL250W, strain rad50, hits give low values 1 | S. cerevisiae deletion strains, locus YNL271C, strain bni1, hits give low values 1 | S. cerevisiae deletion strains, locus YNL298W, strain CLA4, hits give low values 1.01 | S. cerevisiae deletion strains, locus YNL307C, strain MCK1, hits give low values 1.01 | S. cerevisiae deletion strains, locus YNL322C, strain KRE1 (second series), hits give low values 1 | S. cerevisiae deletion strains, locus YNL322C, strain KRE1, hits give low values 1 | S. cerevisiae deletion strains, locus YNR049C, strain mso1, hits give low values 1.02 | S. cerevisiae deletion strains, locus YNR052C, strain pop2, hits give low values 1 | S. cerevisiae deletion strains, locus YOL006C, strain TOP1, hits give low values 1.01 | S. cerevisiae deletion strains, locus YOL012C, strain htz1 1.08 | S. cerevisiae deletion strains, locus YOL147C, strain pex11, hits give low values 1 | S. cerevisiae deletion strains, locus YOR001W, strain rrp6, hits give low values 0.988 | S. cerevisiae deletion strains, locus YOR061W, strain CKA2, hits give low values 1 | S. cerevisiae deletion strains, locus YOR069W, strain VPS5, hits give low values 1.01 | S. cerevisiae deletion strains, locus YOR070C, strain gyp1, hits give low values 1.02 | S. cerevisiae deletion strains, locus YOR080W, strain dia2, hits give low values 1.06 | S. cerevisiae deletion strains, locus YOR083W, strain WHI5, hits give low values 1.02 | S. cerevisiae deletion strains, locus YOR106W, strain vam3, hits give low values 1.01 | S. cerevisiae deletion strains, locus YOR136W, strain idh2, hits give low values 1.01 | S. cerevisiae deletion strains, locus YOR144C, strain elg1, hits give low values 1.01 | S. cerevisiae deletion strains, locus YOR184W, strain ser1, hits give low values 1.01 | S. cerevisiae deletion strains, locus YOR231W, strain MKK1, hits give low values 1.02 | S. cerevisiae deletion strains, locus YOR265W, strain rbl2, hits give low values 1.01 | S. cerevisiae deletion strains, locus YOR270C, strain vph1, hits give low values 0.982 | S. cerevisiae deletion strains, locus YOR290C, strain snf2, hits give low values 1.03 | S. cerevisiae deletion strains, locus YOR316C, strain cot1, hits give low values 1 | S. cerevisiae deletion strains, locus YPL051W, strain arl3, hits give low values 1.03 | S. cerevisiae deletion strains, locus YPL055C, strain LGE1, hits give low values 0.999 | S. cerevisiae deletion strains, locus YPL078C, strain atp4, hits give low values 1.03 | S. cerevisiae deletion strains, locus YPL106C, strain sse1, hits give low values 1.04 | S. cerevisiae deletion strains, locus YPL240C, strain hsp82, hits give low values 0.994 | S. cerevisiae deletion strains, locus YPL241C, strain CIN2, hits give low values 1.01 | S. cerevisiae deletion strains, locus YPL256C, strain CLN2, hits give low values 1.01 | S. cerevisiae deletion strains, locus YPR119W, strain clb2, hits give low values 1.01 | S. cerevisiae deletion strains, locus YPR141C, strain kar3, hits give low values 1.01 | S. cerevisiae deletion strains, locus YPR163C, strain tif3, hits give low values 1.01 | S. cerevisiae deletion strains, locus YPR167C, strain met16, hits give low values 0.995 | S. cerevisiae deletion strains, strain wtn01, hits give low values 1.01 | S. cerevisiae strains, strain wild type, hits give low values 1

Source: PubChem BioAssay AID1159580 (chemical genetic matrix, 2015)
